HT1080-NT tox – qHTS for induction of synthetic lethality in tumor cells producing 2HG: qHTS for the HT-1080-NT fibrosarcoma cell line; 360,000 compounds, 1.6% hits; Potency, µM (doses to about 46.1 µM), for the others: at the highest dose activity, negative = less viability, most hits filed as cytotoxic; AID 686970, 2013; HT-1080-NT fibrosarcoma viability, CellTiter-Glo ATP luminescence, 48 h;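 further: NT is the 2HG producing partner of a matched IDH1 knockdown line; potency means the concentration at half of the fitted maximal effect; 0% = DMSO-treated cells and -100% = media-only wells without cells; nearly all actives have a fitted effect of over 55% in size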
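Compounds were tested in concentration-response format on HT-1080-NT cells for 48 hours at 37 degrees C. Cell viability came from CellTiter-Glo luminescence; curves were classified by r2, response magnitude and activity.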
HT1080 IDH1KD tx – qHTS for induction of synthetic lethality in tumor cells producing 2HG: qHTS for the HT-1080-IDH1KD cell line; Potency, µM (highest dose often 46.1 µM), for inactives: top-dose activity, negative = toxicity, actives largely listed as cytotoxic; AID 686971, 2013; HT-1080 IDH1 knockdown viability, ATP luminescence, 48 h; 360,000 compounds, 2% hits;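 further: potency means the concentration at half of the fitted maximal effect; 0% = DMSO wells and -100% = cell-free medium wells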
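IDH1KD HT-1080 cells, 750/well, RPMI + 5% FBS; compound pinned after 2 h settling; 48 h, 37 °C; CellTiter-Glo luminescence; % activity normalised to DMSO and no-cell wells; curves fitted, classed by r2 and efficacy.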
IL1B secr inh – qHTS for Inhibitors of Inflammasome Signaling: IL-1-beta AlphaLISA Primary Screen. activity change, % at 57.5 µM. THP-1 LPS/ATP IL-1B secretion, AlphaLISA, 16 h; active compounds read low. AID 743279, 2014. 360,000 compounds, 4.7% hits; in the data active means activity change below about -50%; inconclusive means mostly about -30% to -49%
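THP-1 cells pretreated 1 hr with compounds (up to 57.5 uM final), then stimulated with LPS (250 ng/mL final) plus ATP (1.25 mM final); secreted IL-1B measured by AlphaLISA after 16 hr, decreased signal indicating inhibition.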
DT40 TDP1 CPT – qHTS for Inhibitors of human tyrosyl-DNA phosphodiesterase 1 (TDP1): qHTS in cells in presence of CPT. 420,000 compounds, 12% hits. Potency, µM (series often up to 46.2 µM), for the others: top-dose activity change, negative = growth inhibition, usual class: inhibitors. chicken DT40 Tdp1-/-;hTDP1 cells + 20 nM CPT, ATP luminescence, 48 h; further: potency means the concentration at half of the fitted maximal effect; nearly all actives have a fitted effect of over 55% in size
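Chicken DT40 Tdp1-/- cells stably complemented with human TDP1 were seeded at 400 cells/well in medium containing 20 nM camptothecin, exposed to pin-transferred compounds, and grown at 37 °C for at least 48 hr. Viability was read as ATP luminescence.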
TDP1 cell noCPT – qHTS for Inhibitors of human tyrosyl-DNA phosphodiesterase 1 (TDP1): qHTS in cells in absence of CPT; DT40 Tdp1-/- hTDP1 cells, no CPT, ATP luminescence, 48 h; AID 686978, 2013; Potency, µM (top dose mostly 46.2 µM), inactives show at the top dose activity change, negative = growth inhibition, actives largely listed as inhibitors; 420,000 compounds, 15% hits; further: potency means the concentration at half of the fitted maximal effect; nearly all actives have a fitted effect of over 55% in size
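Cells were dispensed at 400 per well, compounds added by pin tool, plates incubated ≥48 hr at 37 °C, then CellTiter-Glo added for 30 min at room temperature before luminescence reading. Line: DT40 Tdp1-/- complemented with hTDP1; camptothecin omitted.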
uPA generation – qHTS for Inhibitors of Cell Surface uPA Generation; cell surface uPA generation assay, qHTS; 330,000 compounds, 0.31% hits; AID 540303, 2011; Potency, µM (top dose mostly 38.3 µM), without a hit: at the highest dose activity change, negative = inhibition, actives largely listed as inhibitors; active means well fitted inhibition curve with a large enough effect; inconclusive means small, poorly fitted or top-dose-only effect; inactive means no such curve, though single readings can be large or run the other way; tested in mouse RAW 264.7 cells; further: potency means the concentration at half of the fitted maximal effect; nearly all actives have a fitted effect of over 55% in size
An asterisk follows results filed as active; [ ] = remark or other dose. Rows were chosen to be rich in hits. Some 19% of all compounds tested hit in one or more screens of this group. Unless noted, the call rests on the fitted dose curve; in most records, active means well fitted curve in the direction sought with a large enough effect; inconclusive means small, poorly fitted or top-dose-only effect, or another doubt; inactive means no such curve, though single readings can be large; an effect the other way counts as inactive or inconclusive. Unless noted, on the % scale 0 is the no-effect control and ±100 the full control effect.

Results for Cc1nc(NCCc2ccc(O)cc2)c2nnn(Cc3ccccc3)c2n1 ?
HT1080-NT tox: inconclusive; HT1080 IDH1KD tx: inconclusive; IL1B secr inh: -27.6; DT40 TDP1 CPT: inconclusive; TDP1 cell noCPT: 14.6µM*; uPA generation: -10.4%

What do the screens show for `COc1ccccc1N1CCN(CC(=O)c2c[nH]c3ccccc23)CC1`?
HT1080-NT tox: -15.7%; HT1080 IDH1KD tx: -25.6%; IL1B secr inh: 20.0; DT40 TDP1 CPT: inconclusive; TDP1 cell noCPT: 10.3µM*; uPA generation: 0.8%

Results for CCOC(=O)C1CCCN(C(=O)COc2ccc(C(=O)c3ccc(F)cc3)cc2)C1 (stereo not given) ?
HT1080-NT tox: -2.7%; HT1080 IDH1KD tx: -4.5%; IL1B secr inh: 9.8; DT40 TDP1 CPT: 18.4µM*; TDP1 cell noCPT: inconclusive; uPA generation: -2.4%

Results for O=C(N/N=C/c1ccc(OC(F)F)cc1OC(F)F)NC1CCCCC1 ?
HT1080-NT tox: -24.9%; HT1080 IDH1KD tx: -27.0%; IL1B secr inh: -80.6*; DT40 TDP1 CPT: inconclusive; TDP1 cell noCPT: inconclusive; uPA generation: -0.7%

How did O=c1c2ccccc2nc2n1-c1ccccc1CCC2 do in these assays?
HT1080-NT tox: 4.8%; HT1080 IDH1KD tx: 2.6%; IL1B secr inh: 5.2; DT40 TDP1 CPT: inconclusive; TDP1 cell noCPT: 16.4µM*

What do the screens show for `COc1ccc(-c2cc3ccccc3nc2N)cc1OC`?
HT1080-NT tox: 0.5%; HT1080 IDH1KD tx: -1.5%; IL1B secr inh: -0.3; DT40 TDP1 CPT: 18.4µM*; TDP1 cell noCPT: 20.6µM*; uPA generation: -1.0%

Results for Cc1ccc2nc(NS(=O)(=O)c3ccc(Cl)cc3)c(Nc3ccc(C(=O)O)cc3)nc2c1 ?
DT40 TDP1 CPT: 5.7%; TDP1 cell noCPT: -3.6%

Results for O=c1c(-c2cccs2)nc2cncnc2n1C1CC1 ?
DT40 TDP1 CPT: -0.3%; TDP1 cell noCPT: -15.3%

What do the screens show for `COc1ccc(NC(=O)Cn2c(=O)n(Cc3ccc4c(c3)OCO4)c(=O)c3ccc(C(=O)NC4CCCCC4)cc32)cc1`?
DT40 TDP1 CPT: 8.2µM*; TDP1 cell noCPT: 7.31µM*

What do the screens show for `CCCn1c(SCN2C(=O)c3ccccc3C2=O)nc2cc(Cl)ccc2c1=O`?
HT1080-NT tox: -5.0%; HT1080 IDH1KD tx: -0.4%; IL1B secr inh: 5.5; DT40 TDP1 CPT: 20.6µM*; TDP1 cell noCPT: 23.1µM*; uPA generation: -1.9%

How did CCOc1ccccc1N1CCN(C(=O)c2cc3c(C)cc(C)cc3[nH]2)CC1 do in these assays?
HT1080-NT tox: inconclusive; HT1080 IDH1KD tx: inconclusive; IL1B secr inh: inconclusive; DT40 TDP1 CPT: inconclusive; TDP1 cell noCPT: 23.1µM*; uPA generation: 0.5%

Results for CC(C)(C)NC(=O)C(c1ccncc1)n1c(=O)c(-c2ccccc2)nc2ccccc21 (stereo not given) ?
HT1080-NT tox: 11.3%; HT1080 IDH1KD tx: 18.9%; IL1B secr inh: -9.4; DT40 TDP1 CPT: -6.3%; TDP1 cell noCPT: -8.2%

Results for COc1cc2[nH]c(=O)n(CCCC(=O)N3CC=C(c4ccccc4)CC3)c(=O)c2cc1OC ?
HT1080-NT tox: 2.2%; HT1080 IDH1KD tx: -0.5%; IL1B secr inh: inconclusive; DT40 TDP1 CPT: inconclusive; TDP1 cell noCPT: 20.6µM*; uPA generation: -0.1%

Results for CSc1ccc(NC(=O)Nc2cccn(Cc3ccccc3F)c2=O)cc1 ?
HT1080-NT tox: -0.8%; HT1080 IDH1KD tx: -24.4%; IL1B secr inh: -68.1*; DT40 TDP1 CPT: inconclusive; TDP1 cell noCPT: 25.9µM*; uPA generation: -8.8%

How did C=CCn1c(SCc2cc(=O)n3ccsc3n2)nc2cc(Cl)ccc2c1=O do in these assays?
HT1080-NT tox: 6.7%; HT1080 IDH1KD tx: 1.6%; IL1B secr inh: 8.3; DT40 TDP1 CPT: 0.5%; TDP1 cell noCPT: inconclusive; uPA generation: -1.5%

What do the screens show for `COC(=O)c1nc(NC(=S)NC(=O)c2cccs2)sc1C`?
HT1080-NT tox: -10.5%; HT1080 IDH1KD tx: -6.3%; IL1B secr inh: 26.0; DT40 TDP1 CPT: -22.8%; TDP1 cell noCPT: -24.9%; uPA generation: -2.5%

Results for O=C(NCc1ccccc1)c1cc(C2COCCN2S(=O)(=O)c2ccccc2)on1 (stereo not given) ?
HT1080-NT tox: inconclusive; HT1080 IDH1KD tx: 10.9%; IL1B secr inh: 0.0; DT40 TDP1 CPT: 3.6%; TDP1 cell noCPT: -22.1%

Results for OC[C@@H]1[C@@H](c2ccc(Cl)cc2)C(c2cccc(Cl)c2)=NN1c1ccccc1 ?
HT1080-NT tox: inconclusive; HT1080 IDH1KD tx: -27.7%; IL1B secr inh: inconclusive; DT40 TDP1 CPT: 20.6µM*; TDP1 cell noCPT: 13µM*; uPA generation: inconclusive

What do the screens show for `Cc1nc(CCNC(=O)C2CCC(=O)N(Cc3ccc(Cl)cc3)C2)sc1C` (stereo not given)?
HT1080-NT tox: 2.5%; HT1080 IDH1KD tx: 7.8%; IL1B secr inh: -1.6; DT40 TDP1 CPT: -4.6%; TDP1 cell noCPT: 2.3%; uPA generation: -4.4%

Results for Fc1ccc(-n2cc(-c3ccccc3)c3c(NC4CCCCC4)ncnc32)cc1 ?
DT40 TDP1 CPT: 20.6µM*; TDP1 cell noCPT: 23.1µM*

What do the screens show for `O=C(CSc1nnc(-c2ccc(Cl)cc2Cl)n1C1CCCCC1)N1CCCC1`?
HT1080-NT tox: -0.9%; HT1080 IDH1KD tx: 1.9%[9.24 µM]; IL1B secr inh: -11.1; DT40 TDP1 CPT: 23.1µM*; TDP1 cell noCPT: 20.6µM*; uPA generation: 6.1%

Results for CN(C)C1=NCCN1CCc1ccc(F)cc1 ?
HT1080-NT tox: 8.0%; HT1080 IDH1KD tx: 9.4%; IL1B secr inh: 10.1; DT40 TDP1 CPT: -0.6%; TDP1 cell noCPT: -9.6%; uPA generation: 5.4%

Results for CC[n+]1cccc(-c2nc3ccccc3s2)c1 ?
HT1080-NT tox: -7.8%; HT1080 IDH1KD tx: -12.6%; IL1B secr inh: 56.7; DT40 TDP1 CPT: inconclusive; TDP1 cell noCPT: 9.8%; uPA generation: -19.5%

What do the screens show for `CCN(CC)CCNC(=O)c1ccc(NC(=O)c2ccc(-n3cncn3)c([N+](=O)[O-])c2)cc1`?
HT1080-NT tox: 0.9%; HT1080 IDH1KD tx: 0.6%; IL1B secr inh: -7.4; DT40 TDP1 CPT: -1.3%; TDP1 cell noCPT: -3.1%

What do the screens show for `Cc1ccc(-c2nn3c(C)nnc3s2)cc1NC(=O)c1ccc(OC(C)C)cc1`?
HT1080-NT tox: 1.5%; HT1080 IDH1KD tx: -4.2%; IL1B secr inh: 7.8; DT40 TDP1 CPT: 13µM*; TDP1 cell noCPT: inconclusive; uPA generation: -18.3%

Source: PubChem BioAssay (National Center for Advancing Translational Sciences (NCATS))
